Shown are actives, neighbours in structure and some others; about 4% of the full set was active somewhere.
Wnt act: Wnt/beta-catenin pathway activators, primary screen, cell-based, plate reader, single point; AID 743398, 2014; activation, % at 9.35 µM; actives 1.2% (n = 300,000); Wnt/beta-catenin reporter cell assay, activator; in the data active means activation above about 30%, passing the limit was not always enough;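 further: 0% = neutral control wells and 100% = positive control wells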
C2C12 statin: suppressors of statin myotoxicity in C2C12 myotubes, primary screen, cell-based, single point, plate reader; C2C12 myotubes + simvastatin, ATP luminescence, 48 h; scaled: DMSO 0, geranylgeraniol control 100; rescue of ATP level, % at 7.49 µM; actives 0.78% (n = 330,000);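 active means mean ATP rescue above about 67%, or every replicate alone reaching that limit, limit read from the data, passing the limit was not always enough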;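 further: myotubes were challenged with 10 µM simvastatin during compound exposure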
MITF act: activators of MITF-driven TRPM1 promoter reporter, primary screen, cell-based, SK-MEL-5, luciferase, single point; SK-MEL-5 TRPM1-promoter luciferase, 24 h; % of positive control, neutral wells = 0; activation, % at 12.5 µM; actives 0.75% (n = 300,000); AID 588334, 2011;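 active means mean activation of at least 80% with every replicate also reaching 80%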;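 further: 0% = neutral control wells and 100% = parthenolide positive control wells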
LMP1 NFkB inh: EBV LMP1-driven NF-kappaB luciferase reporter inhibitors, primary screen, cell-based, luminescence, single point; LMP1-induced NF-kappaB luciferase reporter cells; inhibition, % at 12.5 µM; actives 0.69% (n = 350,000); AID 504558, 2011; in the data active means inhibition above about 41%;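 further: 0% = neutral control wells and 100% = reference inhibitor control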
TRPM1 prom inh: inhibitors of MITF-dependent TRPM1 promoter reporter, primary screen, cell-based, SK-MEL-5, single point, luciferase; SK-MEL-5 TRPM1 promoter luciferase, 24 h; inhibition, % at 12.5 µM; actives 0.83% (n = 330,000);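 active means mean inhibition across replicates of 60% or more, whatever share of single replicates reaches that level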
esBAF inh: Bmi1 luciferase reporter increase in mESCs, primary screen, esBAF inhibitor project, mouse ES cells, Bmi1 luciferase knock-in, single point | AID 602393, 2012 | 24 h; 100% = twice the neutral-well signal | actives 2% (n = 350,000) | reporter increase, % at 12.5 µM; in the data active means activation above about 40%;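 further: 0% = median of the plate's neutral control wells and 100% = double that signal; a rise in the Bmi1 reporter signal indicates esBAF inhibition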
Starred values were filed as active, the others as inactive; u = inconclusive; x = no result shown.

SMILES | Wnt act | C2C12 statin | MITF act | LMP1 NFkB inh | TRPM1 prom inh | esBAF inh
CCOC(=O)c1c(C)oc(=O)c(CC)c1O | 6 | x | x | -11 | x | x
Cc1ccc(-c2cc(N)n(-c3ccc(F)cc3)n2)cc1 | 9 | x | 100* | -17 | -95 | x
Cc1nnc(SCC(=O)Nc2cc(-c3cc(C)c(C)cc3C)nn2-c2ccccc2)s1 | 7 | x | 5 | 50* | 3 | x
COCCNC(=S)N(CCc1c(C)[nH]c2ccc(OC)cc12)Cc1cccnc1 | 1 | -3 | -6 | 42* | 7 | -6
CO[C@H]1CN(C)C(=O)c2cccc(C#N)c2OCC[C@@H]2CC[C@@H](OC)[C@@H](CN(C)C(=O)[C@H]1C)O2 | x | -11 | x | x | x | 4
Cc1ccc(-n2c(-c3ccccc3)c[n+]3c2CCc2ccccc2-3)c(C)c1 | -4 | x | -74 | 32 | 76* | x
Cc1cccc2sc(N(CCCN(C)C)C(=O)c3ccc(S(=O)(=O)N4CCc5ccccc5C4)cc3)nc12 | -3 | 7 | -45 | -26 | 44 | -14
Cn1ncc(Cl)c1C(=O)Nc1ccc2c(c1)CCC2 | 24 | -6 | 29 | -24 | -28 | 52*
COc1ccc(C(=O)c2c3ccccc3[n+]([O-])n2CCC(N)=O)cc1 | 3 | 6 | 3 | -6 | 1 | 47*
O=C(NCC1CCCO1)c1cc2ccccc2o1 (stereo not given) | 4 | 3 | 36 | -6 | -40 | 44*
O=C(/C=C/Nc1cccc(C(F)(F)F)c1)c1ccc(Oc2ncccn2)cc1 | x | -11 | 30 | -20 | -37 | 49*
COc1cccc(OC)c1C(=O)Nc1ccc(C)cc1C(=O)c1ccccc1 | 0 | x | -9 | 5 | 11 | x
COc1ccccc1/C=N/N1C(=O)C2C3C=CC(CC3)C2C1=O (stereo not given) | 0 | -2 | -3 | -2 | 4 | -2
O=C(COC(=O)c1cccc(S(=O)(=O)N2CCOCC2)c1)Nc1nc(-c2ccccc2Cl)cs1 | x | x | x | -47 | -51 | 52*
CC(C(=O)N1CCN(C(=O)c2ccco2)CC1)n1sc2ccccc2c1=O (stereo not given) | 2 | -13 | 3 | x | -6 | 3
Oc1c(N=NC(=S)Nc2ccccc2F)c2ccccc2n1Cc1cccc(Cl)c1 | -1 | x | -12 | 44* | 16 | x
CN(C)C(=O)c1ccc(-c2ccc3c(c2)[C@@H]2[C@@H](CCN2C(=O)c2ccc(F)cc2)[C@H](CO)N3C)cc1 | x | 9 | x | x | x | 6
C=CCOC(=O)C1=C(C)N=C2SCCC(=O)N2C1c1cccs1 (stereo not given) | -2 | 110* | 0 | 0 | -1 | 0
CC(C)(C)NC(=O)C(c1cc2ccccc2o1)n1c(=O)c(-c2ccco2)nc2ccccc21 (stereo not given) | -4 | x | x | x | x | x
Fc1cccc2sc(Nc3nc4ccccc4s3)nc12 | 36* | -2 | 29 | -29 | -26 | u
CCOc1c(Br)cc(CNc2ccc3c(c2)OCCO3)cc1OC | x | -90 | -56 | 19 | 56 | -32
O=c1cc(-c2ccc(O)cc2)oc2c1ccc1ccccc12 | 1 | 20 | 44 | -2 | -41 | 7
Cc1cc(/C=C2\Cc3ccccc3C2=O)c(C)n1-c1ccccc1 | -6 | x | -43 | 44* | 44 | x
O=C(Nc1ccc2nn(-c3ccc(F)cc3)nc2c1)c1cccnc1 | 10 | x | 22 | -19 | -18 | x
COc1cc(C(C)=O)ccc1OCc1cc(C(=O)N(C)CCC2CCCCO2)no1 (stereo not given) | u | 3 | u | -34 | -84 | 51*
SMILES | Wnt act | C2C12 statin | MITF act | LMP1 NFkB inh | TRPM1 prom inh | esBAF inh
Cc1nnc(N2C(=O)C(O)=C(C(=O)c3ccco3)C2c2ccc(C(C)(C)C)cc2)s1 (stereo not given) | x | 117* | 7 | 5 | -8 | 8
COc1cccc2cc(C(=O)C3=C(O)C(=O)N(CCN4CCOCC4)C3c3ccc(Cl)cc3)oc12 (stereo not given) | 0 | 4 | -7 | -4 | 8 | 3
Cc1ccc2sc(N(CCCN(C)C)C(=O)c3ccc(S(=O)(=O)N(C)C4CCCCC4)cc3)nc2c1C | -21 | -19 | -78 | -4 | 77* | x
O=C(Nc1ccc(Cl)cn1)Nc1ccccc1Cl | 17 | x | -8 | -26 | 9 | 35*
CCCc1oc(C(=O)O)cc1CN | 0 | 8 | 1 | 2 | 3 | -10
O=C(Cc1ccc(F)cc1)Nc1nc(-c2ccc(F)c(F)c2)cs1 | -1 | 10 | x | -4 | -13 | 7
Cc1ccc(C(=O)CCNc2ccccc2)o1 | x | 40 | 18 | -21 | -28 | 52*
CC1(C(=O)Nc2ccccc2Cc2ccccc2)CCN1CCc1ccccc1 (stereo not given) | -3 | -6 | x | x | x | -4
Nc1cc2c3c(cccc3c1)C(=O)N(CCN1CCCC1)C2=O | 1 | 65 | -88 | -13 | 90* | -14
Cc1cc(NC(=S)NC(=O)C2CC2)ccc1Br | u | -36 | 32 | -17 | -25 | 64*
Cc1ccc(NC(=O)CN(C)S(=O)(=O)c2cccs2)cc1C | 3 | -8 | 45 | -5 | -44 | 98*
CCCC#Cc1cnc2c(c1)C(=O)N([C@H](C)CO)C[C@@H](C)[C@H](CN(C)C(=O)c1cnccn1)O2 | x | 16 | x | x | x | 5
CCN(Cc1ccccc1)S(=O)(=O)c1ccc(C(=O)N(CCCN(C)C)c2nc3cc4c(cc3s2)OCO4)cc1 | 2 | -11 | -93 | -2 | 93* | -12
CC1CN(c2sc(S(C)(=O)=O)nc2S(=O)(=O)c2ccc(Cl)cc2)CC(C)O1 (stereo not given) | -3 | 4 | -27 | 4 | 22 | -6
O=C(Nc1ccc(-c2ccccc2)cc1)c1ccco1 | -1 | 8 | -5 | 2 | 3 | -3
O=C(Nc1ccc(N2CCN(C(=O)c3ccccc3)CC2)cc1)c1cc2ccccc2o1 | -2 | x | -70 | 15 | 69* | -20
CC(=O)Nc1ccc2c(c1)Cc1cc(N3C(=O)C=CC3=O)ccc1-2 | -4 | -40 | -79 | 11 | 78* | -1
Cc1occc1C(=O)NC(C)C12CC3CC(CC(C3)C1)C2 (stereo not given) | -1 | x | -2 | -9 | 3 | x
NS(=O)(=O)c1ccc(NC(=S)N2CCN(c3ccccc3Cl)CC2)cc1 | x | x | -4 | 1 | 2 | x
Cc1ccc2nc(-c3cccc(Br)c3)c(Cc3ccccn3)n2c1 | 24 | 1 | x | x | x | 48*
CCCCN(c1ccccc1)c1ncnc(N)c1[N+](=O)[O-] | -5 | 14 | 12 | 46* | -20 | -18
COc1cc(Cl)ccc1OCc1cc(C(=O)N2CCN(C)CC2)no1 | 1 | -4 | 14 | -3 | -11 | -3
N/C(=N\OCc1ccc([N+](=O)[O-])cc1)c1ccccn1 | x | x | -71 | 73* | 73* | x
O=C(c1cc(-c2cccc(O)c2)on1)N1CCCC1 | 26 | -4 | 15 | -5 | -17 | 0
COC(=O)[C@@H](NC(=O)NC(C)CCc1ccccc1)C(C)C (stereo not given in full) | x | 93* | -10 | -3 | 10 | -6

Compound activity (PubChem)
